Assay results from PubChem BioAssay (Tox21).
Results filed as inconclusive are left out. Active and inactive are the calls of the source. The call rests on the fitted dose curve; in most records, active means well fitted cell-killing curve with a large enough effect in the repeat runs; inconclusive means weak or mixed curves, or effect the other way; inactive means no such curve, though single readings can be large or run the other way.

Assay: qHTS assay for small molecule activators of the heat shock response signaling pathway - cell viability counter screen (AID 743209); further: nearly all actives have a fitted effect of over 50% in size
Settings: HSE-bla HeLa viability, CellTiter-Glo luminescence, 5 h; series mostly up to 62.6 µM; activity change, negative = cytotoxicity: at the top concentration
Description: U.S. Tox21 Program National Center for Advancing Translational Sciences [NCATS] NIH Chemical Genomics Center [NCGC] U.S. Environmental Protection Agency [EPA] National Institutes of Environmental Health Sciences [NIEHS] National Toxicology Program [NTP] U.S. Food and Drug Administration [FDA] Tox21 Assay Overview: Various chemicals, environmental and physiological stress conditions may lead to the activation of heat shock response/ unfolded protein response (HSR/UPR). There are three heat shock transcription factors (HSFs) (HSF-1, -2, and -4) mediating transcriptional regulation of the human HSR. To identify the compounds that activate HSR signaling, HSE-bla HeLa cell line (Invitrogen, Carlsbad, CA, USA) containing a beta-lactamase reporter gene under the control of the heat shock response elements was used to screen Tox21 10K compound library. The cytotoxicity of the Tox21 compound library against the HSE-bla HeLa cell line was tested in parallel by measuring the cell viability using CellTiter-Glo assay (Promega, Madison, WI) in the same wells.
Tox21 Assay Protocol Summary: The CellSensor HSE-bla HeLa cells (Invitrogen, Carlsbad, CA, USA) were dispensed at 1500 cells/6uL/well into 1536-well black wall/clear bottom plates using a Multidrop combi (Thermo Fisher Scientific, Waltham, MA) dispenser. After the assay plates were incubated at 37 C and 5% CO2 overnight, 23 nL of compounds dissolved in DMSO, positive controls or DMSO only was transferred to the assay plate by a Pintool station (Kalypsys, San Diego, CA). The plates were incubated at 37 C for 5 h. After 1 uL of LiveBLAzerTM B/G FRET substrate was added using a Flying Reagent Dispenser (FRD, Beckman Coulter, Indianapolis, IN, USA), the plates were incubated at room temperature for 2.5 h, and fluorescence intensity was measured by an Envision plate reader (PerkinElmer, Shelton, CT). For cell viability readout that measures cytotoxicity, 3 ul/well of CellTiter-Glo reagent was added into the assay plates using a FRD. After 30 min incubation at room temperature, the luminescence intensity in the plates was measured using a ViewLux (PerkinElmer) plate reader.
On the % scale 0 is the no-effect control and ±100 the full control effect.

SMILES	activity change, negative = cytotoxicity
CC12CCC(C(=O)C1=O)C2(C)C (stereo not given)	6.74% [at 81.1 µM] (inactive)
CCCOC(=O)CC	0.664% (inactive)
Cc1cccc(C)c1NC(=O)CC12CCCN1CCC2	-21.9% (inactive)
CCOC(=O)C1=NOC(c2ccccc2)(c2ccccc2)C1	4.02% (inactive)
O=S(=O)(O)c1cccc(S(=O)(=O)O)c1	-15% (inactive)
O=C(O)Cc1csc(-c2ccc(Cl)cc2)n1	-1.49% (inactive)
CCOC(=O)COc1cc(-n2ncc(C(F)(F)F)c(C)c2=O)c(F)cc1Cl	0.841% (inactive)
CCCCOCCOC(=O)CCCCCCCCC(=O)OCCOCCCC	0.757% (inactive)
Cc1ncc(COP(=O)(O)O)c(C=O)c1O	1.31% (inactive)
COC(=O)C1=C(C)NC(C)=C(C(=O)OC(C)C)C1c1cccc2nonc12 (stereo not given)	-15.7% (inactive)
O=C(c1ccccc1O)c1ccccc1O	1.62% (inactive)
CC(=O)c1cnccn1	-1.03% [at 81.1 µM] (inactive)
CC(C)CCCO	2.92% (inactive)
CCCCOCCOC(=O)COc1cc(Cl)c(Cl)cc1Cl	-6.59% (inactive)
CN1CCN(c2cc3c(nn2)Oc2ccccc2N3C)CC1	-3.24% [at 29.1 µM] (inactive)
CN(C)[C@@H]1C(=O)C(C(=O)NCN2CCCC2)=C(O)[C@@]2(O)C(=O)C3=C(O)c4c(O)cccc4[C@@](C)(O)C3C[C@@H]12 (stereo not given in full)	10.9% (inactive)
COc1cc2c(cc1OC)-c1cc3ccc(OC)c(OC)c3c[n+]1CC2	-16.9% [at 81.1 µM] (inactive)
CC(COc1ccccc1)NN (stereo not given)	5.54% (inactive)
CO[Si](C)(OC)c1ccccc1	2.33% (inactive)
CCCC(=O)O[C@]1(C(=O)CC)CC[C@H]2[C@@H]3CCC4=CC(=O)CC[C@]4(C)[C@H]3[C@@H](O)C[C@@]21C	5.06% (inactive)

SMILES	activity change, negative = cytotoxicity
O=C(O)CNC(=O)c1ccc(CO)o1	5.29% (inactive)
Cc1ccccc1N=C(N)N=C(N)N	8.66% (inactive)
CC1(C)[C@@H]2CC[C@@]1(C)[C@H](O)C2	-4.68% (inactive)
CC(C)(C)C(=O)Oc1ccc(S(=O)(=O)Nc2ccccc2C(=O)NCC(=O)O)cc1	-26.1% (inactive)
CCCCCCCCCC[N+](C)(C)[O-]	0.75% (inactive)
Cc1c(N)c(=O)n(-c2ccccc2)n1C	-1.75% (inactive)
Cc1ccc(C(=O)c2ccccc2)cc1	-0.663% (inactive)
CC(CO)(CO)[N+](=O)[O-]	5.1% (inactive)
CN1[C@@H]2CC[C@H]1CC(OC(=O)C(O)c1ccccc1)C2 (stereo not given in full)	-1.17% (inactive)
CC1=NN(c2cc(S(=O)(=O)O)ccc2Cl)C(=O)C1N=Nc1ccccc1 (stereo not given)	5.94% (inactive)
CCN1CCOCC1	2.16% (inactive)
C1CCC2(CCCCO2)OC1	-1.05% (inactive)
CCCc1ncc(C[n+]2ccccc2C)c(N)n1	-3.29% (inactive)
N[C@@H](CCC(=O)O)C(=O)O	6.41% (inactive)
CCCCCCC#CC(=O)OC	-0.785% (inactive)
NS(=O)(=O)Cc1noc2ccccc12	21.1% (inactive)
C=C[Si](OC(C)=O)(OC(C)=O)OC(C)=O	-9.45% (inactive)
CNCC(O)c1ccc(O)c(O)c1 (stereo not given)	-4.09% (inactive)
CC(C)C(=O)OC(=O)C(C)C	0.367% (inactive)
CCC(C(=O)NC(=O)NC(C)=O)c1ccccc1 (stereo not given)	13.6% (inactive)
